PNC assembly inh: perinucleolar compartment assembly inhibition; PC3M PTB-GFP, PNC prevalence imaging, 16 h; active compounds read low; activity change (PNC), negative = inhibition, % at 10 µM; 3.1% of 140,000 active;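 active means readout at or below -70, meaning at least 70% loss of cells showing the perinucleolar compartment, a nuclear body marking cancer cells; inconclusive means readout between -30 and a set limit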;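 further: plate controls were DMSO wells for no effect and camptothecin positive control wells for full effect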
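Read-out is percentage of cells bearing a perinucleolar compartment, from automated 20x imaging of fixed, Hoechst-stained PC3M PTB-GFP cells. Cells were seeded 4 h, then exposed 16 h to compound (23 nl of library stock) in duplicate plates.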
HPGD inh: blocks human HPGD enzyme activity; purified HPGD, NADH fluorescence kinetic, PGE2 substrate; Potency, µM, for inactives: at the top dose activity change, negative = inhibition, usual class: inhibitors; 4.3% of 150,000 active; AID 894; further: potency means the concentration at half of the fitted maximal effect
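20 nM HPGD preincubated 15 min at room temperature with compound in 50 mM Tris-HCl pH 8, 0.01% Tween 20. Started with 1 mM NAD+ and 30 uM prostaglandin E2; NADH fluorescence (360/450 nm) read 5 times over 30-s intervals, last minus first.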
ALDH1A1 block: ALDH1A1 (human) enzyme inhibition | P00352 | Purified ALDH1A1, NADH fluorescence, propionaldehyde substrate | Potency, µM (highest dose often 75.3 µM), for inactives: at the highest dose activity, negative = inhibition, actives largely listed as inhibitors | 7.3% of 220,000 active | AID 1030;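 further: potency means the concentration at half of the fitted maximal effect; plate controls were no enzyme wells and a reference inhibitor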
Target sequence (P00352 whole entry, looked up): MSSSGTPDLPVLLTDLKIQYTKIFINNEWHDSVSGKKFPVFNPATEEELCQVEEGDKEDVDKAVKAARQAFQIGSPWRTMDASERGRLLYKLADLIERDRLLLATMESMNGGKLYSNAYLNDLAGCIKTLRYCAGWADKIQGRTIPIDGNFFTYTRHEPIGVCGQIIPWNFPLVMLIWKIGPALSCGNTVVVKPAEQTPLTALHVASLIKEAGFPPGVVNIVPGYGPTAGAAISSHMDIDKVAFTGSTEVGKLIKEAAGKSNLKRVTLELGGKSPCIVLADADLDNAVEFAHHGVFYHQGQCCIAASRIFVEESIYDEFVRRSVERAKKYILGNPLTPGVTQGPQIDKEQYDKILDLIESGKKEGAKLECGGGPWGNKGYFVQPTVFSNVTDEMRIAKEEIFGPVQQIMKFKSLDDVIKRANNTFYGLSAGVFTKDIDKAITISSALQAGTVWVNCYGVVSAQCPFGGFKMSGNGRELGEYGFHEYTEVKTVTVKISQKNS
An asterisk follows results filed as active; [ ] = remark or other dose. Shown are actives, neighbours in structure and some others; about 11% of the full set was active somewhere. Unless noted, the call rests on the fitted dose curve; in most records, active means well fitted inhibition curve with a large enough effect (not every such curve was filed as active); inconclusive means small, poorly fitted or top-dose-only effect, or another doubt; inactive means no such curve, though single readings can be large or run the other way. Unless noted, on the % scale 0 is the no-effect control and ±100 the full control effect.

Screening CCC/C=C(\CCC)C(NC(=O)c1ccccc1)c1ccccc1 (stereo not drawn) returned HPGD inh -11% and ALDH1A1 block inconclusive.
Screening Cc1ccc(NC(=O)c2c([N+](=O)[O-])c(C(C)(C)C)nn2C)c(C)c1 returned PNC assembly inh inconclusive, HPGD inh -3% and ALDH1A1 block -5%.
`NC(=O)C1CCN(C(=O)c2ccco2)CC1` gave PNC assembly inh -81*, HPGD inh -8% and ALDH1A1 block -2%.
Screening N=c1sccn1CC(=O)Nc1cccc(Oc2ccccc2)c1 returned PNC assembly inh 15, HPGD inh -10% and ALDH1A1 block inconclusive.
`CC1(C)NC(=O)N(CCCCOc2ccc3c(c2)CCC3)C1=O` gave PNC assembly inh inconclusive, HPGD inh -8% and ALDH1A1 block inconclusive.
`O=c1oc2ccccc2c(Nc2cccc3cccnc23)c1[N+](=O)[O-]` gave ALDH1A1 block -16%.
For CC(=O)NC1=NN(c2ccccc2)C(=O)C1 the results were PNC assembly inh 86, HPGD inh -9% and ALDH1A1 block 2%.
COc1ccc(NC(=O)C(CC(C)C)NC(=O)C2CCC(C)CC2)c(OC)c1 (stereo not drawn) was read as ALDH1A1 block -2%.
Screening OCCN1CCN(C(=S)c2ccc(Cl)c(Cl)c2)CC1 returned PNC assembly inh -15, HPGD inh 14µM* and ALDH1A1 block inconclusive.
Screening Cc1[nH]nc2c1C(c1ccc(OC(=O)c3ccco3)cc1)C(C#N)=C(N)O2 (stereo not drawn) returned PNC assembly inh 56, HPGD inh -13% and ALDH1A1 block inconclusive.
Screening COCCn1cc(C(=O)c2cc(Br)ccc2O)cc(C#N)c1=O returned ALDH1A1 block -11%.
c1ccc(-c2ccccc2-c2nc(-c3cccnc3)no2)cc1 was read as PNC assembly inh -101*, HPGD inh -23% and ALDH1A1 block inconclusive.
`C=CCn1c(SC(C)C#N)nc2sc(CC)cc2c1=O` (stereo not drawn) gave ALDH1A1 block 2µM*.
Screening CCOC(=O)Cc1cc(=O)n2[nH]c(-c3ccccc3)cc2n1 returned PNC assembly inh 47, HPGD inh inconclusive and ALDH1A1 block inconclusive.
O=C(Nc1nnc(SCc2c(Cl)cccc2Cl)s1)C1CC(=O)N(c2ccc3c(c2)OCCO3)C1 (stereo not drawn) was read as ALDH1A1 block 3.5µM*.
`CCO[C@@H]1OC(C(=O)NCc2ccccc2)=C[C@H](c2coc3ccccc3c2=O)[C@H]1CCCO` gave ALDH1A1 block -3%.
For COc1ccc(CNC(=O)c2cc3c(s2)CN(Cc2ccccc2)C3)cc1 the results were ALDH1A1 block 10%.
Screening O=C(C1=C[C@H](C2CCCCC2)C[C@H](OCCCCO)O1)N1CCN(Cc2ccccc2)CC1 returned ALDH1A1 block 14µM*.
Screening C/C(Cn1nnc([N+](=O)[O-])n1)=N\NC(=O)c1ccc(C)cc1 returned PNC assembly inh -109*, HPGD inh -4% and ALDH1A1 block -7%.
For COc1cccc(C(=O)Nc2cccc(C(=O)NC3=NN(c4c(Cl)cc(Cl)cc4Cl)C(=O)C3)c2)c1 the results were PNC assembly inh 38, HPGD inh -25% and ALDH1A1 block -1%.
Screening COC(=O)C1=CN(c2cccc(C)c2)C=C(C(=O)OC)C1c1cc(OC)c(O)c([N+](=O)[O-])c1 returned PNC assembly inh inconclusive, HPGD inh 16µM* and ALDH1A1 block -1%.
COc1ccc(OCC(=O)N2CCN(C(=O)c3cccc4ccccc34)CC2)cc1 was read as PNC assembly inh inconclusive, HPGD inh -5% and ALDH1A1 block inconclusive.
Screening COc1ccc(CCNC2CC(=O)N(C3CCCCC3)C2=O)cc1OC (stereo not drawn) returned ALDH1A1 block -1%.
CCOc1ccc(NC(=S)NCC(c2cccnc2)N2CCOCC2)cc1 (stereo not drawn) was read as ALDH1A1 block 11%.
`O=C1CCCC(C(C(=O)OCc2ccccc2)C(=O)OCc2ccccc2)C1` (stereo not drawn) gave HPGD inh -28% and ALDH1A1 block -7%.
For Cc1ccc(S(=O)(=O)N2CCOCC2)cc1NC(=O)CN1CCN(c2ccc(O)cc2)CC1 the results were PNC assembly inh 41, HPGD inh 5% and ALDH1A1 block inconclusive.
COc1ccc(C2C3=C(CC(C)(C)CC3=O)OC(N)=C2[N+](=O)[O-])cc1 (stereo not drawn) was read as PNC assembly inh 37, HPGD inh -12% and ALDH1A1 block 19µM*.
For CC(=O)Cc1nsc(Nc2ccc(Cl)cc2)n1 the results were ALDH1A1 block 6%.
For Cc1ccc(CNC(=O)/C=C/c2ccc(S(=O)(=O)N3CCOCC3)cc2)cc1 the results were PNC assembly inh inconclusive, HPGD inh -7% and ALDH1A1 block -6%.
For CSCCC(N)C(=O)NC(CC(C)C)C(=O)NC(Cc1ccccc1)C(=O)O (stereo not drawn) the results were HPGD inh -10% and ALDH1A1 block -7%.
For CCNC(=O)c1ccc(C2SCC(=O)N2CCc2ccccc2)cc1 (stereo not drawn) the results were PNC assembly inh 16, HPGD inh 22µM* and ALDH1A1 block -4%.
O=C(c1cc(C(F)(F)F)cc(C(F)(F)F)c1)N1CCC2(CCCN(Cc3nccs3)C2)CC1 was read as HPGD inh -6% and ALDH1A1 block 2%.
`Cc1ccc(COc2ccsc2C(=O)NN)cc1` gave ALDH1A1 block 6.3µM*.
COc1ccc(-n2c(=O)c(-c3cccc(C#N)c3)nc3cnc(N4CCNCC4)nc32)cc1 was read as ALDH1A1 block -17%.
NCCCNC(=O)c1ccc(/C=N/O)nc1 was read as ALDH1A1 block 14%.
Screening Cc1ccc(-n2nnnc2SCC(=O)NC2CCCc3ccccc32)cc1 (stereo not drawn) returned PNC assembly inh -12, HPGD inh -22% and ALDH1A1 block 7.9µM*.
`O=C(O)CCCN1C(=O)C2C3CC(C2C1=O)C1C(c2ccccc2)c2sc(=O)n(-c4ccccc4)c2SC31` (stereo not drawn) gave ALDH1A1 block 0%.
CC1CCN(c2ccc(C(=O)Nc3ccc4c(c3)OCO4)cc2[N+](=O)[O-])CC1 was read as PNC assembly inh 18, HPGD inh -8% and ALDH1A1 block inconclusive.
For COc1ccc(OC(C)C(=O)N2CCc3ccccc3C2)cc1 (stereo not drawn) the results were PNC assembly inh 21, HPGD inh 25µM* and ALDH1A1 block -7%.
Screening CCOc1ccc2nc(SCC(=O)N3CCCc4ccccc43)sc2c1 returned PNC assembly inh inconclusive, HPGD inh -11% and ALDH1A1 block 4%.
Screening CCOc1ccccc1-n1nnnc1SCC(=O)Nc1cc(C)on1 returned PNC assembly inh -22, HPGD inh 3% and ALDH1A1 block 8.9µM*.
Screening CCCC/C(C)=N/NC(=O)Nc1ccccc1 returned PNC assembly inh 48, HPGD inh -8% and ALDH1A1 block 15%.
N/C(=N\OC(=O)COc1ccc(Cl)cc1Cl)c1ccncc1 was read as ALDH1A1 block 0%.
